Source: PubChem BioAssay (several laboratories)
Bcl-xL primary – Bcl-xL (human) inhibition; 320,000 tested, 0.7% active; GST-Bcl-xL / FITC-Bim BH3 peptide fluorescence polarization; Q07817; AID 2129; inhibition, % at 10.9 µM;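 active means inhibition above the mean of all tested compounds plus 3 SD, cutoff set per campaign, cut at about 30% in these data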;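 further: inhibitors lower millipolarization by displacing the labeled peptide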
MCL1-BIM inh – inhibitors of human MCL1 binding to BIM-BH3 peptide; GST-MCL1 / FITC-Bim-BH3 fluorescence polarization; Q07820; 320,000 tested, 0.68% active; inhibition, % at 10.9 µM;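 active means inhibition above the mean inhibition of all tested compounds plus 3 SD, set per campaign, cut at about 40% in these data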;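 further: higher means more loss of mP so more displacement of Bim peptide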
Mcl1 Noxa PPI – Mcl-1/Noxa interaction inhibition | Q07820 | TR-FRET Mcl-1/Noxa peptide binding, 2 h | inhibition, % at 21.7 µM | 220,000 tested, 1.5% active | AID 1022;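 active means compounds that cut the protein-peptide binding signal by more than 50% relative to plate controls in a single-dose test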;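 further: His-tagged Mcl-1 with rhodamine Noxa BH3 peptide and terbium anti-His antibody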
GLD-1 TGE inh – GLD-1-TGE RNA interaction inhibition (C. elegans); purified GLD-1 + fluorescein TGE RNA, fluorescence polarization; AID 2280; inhibition, % at 5.96 µM; Q17339; 320,000 tested, 0.44% active;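 active means percent inhibition above a per-plate cutoff, the plate mean of test compounds plus 3 SD, cut at about 30% in these data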
Target sequence (Q17339 whole entry, looked up): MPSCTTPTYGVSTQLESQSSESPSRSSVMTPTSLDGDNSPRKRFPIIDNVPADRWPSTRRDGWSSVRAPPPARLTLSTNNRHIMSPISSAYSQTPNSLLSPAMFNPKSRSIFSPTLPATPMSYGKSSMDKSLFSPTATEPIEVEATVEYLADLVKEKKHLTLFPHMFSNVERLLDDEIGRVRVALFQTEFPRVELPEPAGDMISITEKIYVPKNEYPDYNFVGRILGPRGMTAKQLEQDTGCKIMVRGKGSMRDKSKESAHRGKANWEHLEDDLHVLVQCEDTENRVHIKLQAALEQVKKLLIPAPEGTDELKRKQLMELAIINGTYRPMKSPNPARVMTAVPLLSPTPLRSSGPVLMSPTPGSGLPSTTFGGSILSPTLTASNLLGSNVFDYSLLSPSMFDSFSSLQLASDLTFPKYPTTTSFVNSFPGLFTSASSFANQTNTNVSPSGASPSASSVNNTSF
Bim-Mcl-1 – inhibitors of Bim-Mcl-1 interaction, human; 190,000 tested, 0.1% active; inhibition, % at 10 µM; Bead-based flow cytometry, Bim peptide-Mcl-1 binding; in the data active means inhibition above about 40%
Mcl1 Bid PPI – disrupts binding of human Mcl-1 to Bid peptide | inhibition, % at 21.7 µM | AID 1021 | 220,000 tested, 0.97% active | TR-FRET Mcl-1/Bid-Dy647 peptide binding, 1536-well;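 active means compounds that cut the binding signal by more than half at the single screening dose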;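 further: His-tagged Mcl-1 with europium anti-His antibody binding Bid BH3 peptide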
Bcl-xL conf – counter-screen for MCL1 inhibitors: confirmation of human Bcl-xL inhibitors; 1,700 tested, 54% active; AID 2166; shares compounds with MCL1-BIM inh; GST-Bcl-xL / FITC-Bim BH3 peptide FP binding; inhibition, % at 10.9 µM;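 active means inhibition above a cutoff equal to the mean inhibition of all tested compounds plus 3 SD, cut at about 30% in these data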
MCL1 BIM confirm – confirmation of human MCL1 and BIM-BH3 interaction inhibitors; shares compounds with MCL1-BIM inh; 1,700 tested, 61% active; GST-MCL1 / FITC-Bim-BH3 fluorescence polarization; inhibition, % at 10.9 µM;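 active means inhibition above the average of all tested compounds plus 3 SD, cut at about 40% in these data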
Hits are given with their value; 0 = inactive; - = no result given; ! = not confirmed by another sample. Hits are enriched below; roughly 2.3% of the tested compounds scored in any of these assays.

SMILES | Bcl-xL primary | MCL1-BIM inh | Mcl1 Noxa PPI | GLD-1 TGE inh | Bim-Mcl-1 | Mcl1 Bid PPI | Bcl-xL conf | MCL1 BIM confirm
COc1ccc(-c2noc(=O)n2CC(=O)N2CCC(Cc3ccccc3)CC2)cc1 | 0 | 0 | 0 | 0 | 0 | 0 | - | -
O=C(Nc1cccc(C(F)(F)F)c1)c1cc2ncc(Br)cn2n1 | 0 | 0 | 0 | 0 | 0 | 0 | - | -
C=CCc1ccc(OCCCCN2CCC(C)CC2)c(OC)c1 | 0 | 0 | 0 | 0 | 0 | 0 | - | -
COc1cccc(F)c1C(=O)NC(=O)Nc1ccc2nc(C)oc2c1 | 119 | 119 | 0 | 91 | - | 0 | 54 | 0
O=c1ccc2cc(S(=O)(=O)NCc3ccccc3)ccc2[nH]1 | 0 | 0 | - | 0 | - | - | - | -
CC(C)c1[nH]nc2c1C1(CCN(Cc3ccccc3)CC1)C(C#N)=C(N)O2 | 104 | 114 | 0 | 57 | 0 | 0 | 0 | 0
O=C(N/N=C/c1ccc(O)c(O)c1O)/C(=C/c1ccc([N+](=O)[O-])cc1)NC(=O)c1ccccc1 | 0 | 41 | 87 | 0 | 0 | 0 | 33 | 63
Cc1cc([N+](=O)[O-])cc2c1NC(=O)C2(O)N1CCOCC1 (stereo not drawn) | 0 | 0 | 0 | 0 | 0 | 0 | - | -
Cc1ccc(-c2nc(N/N=C/c3cccnc3)c3ccccc3n2)cc1 | 0 | 0 | 0 | 0 | 0 | 0 | - | -
CC(C)(C)c1cc[n+](-c2[nH]c(=O)sc2/C=N/NC([S-])=Nc2ccccc2)cc1 | 177 | 197 | 0 | 160 | - | 0 | 161 | 189
CCN1CCc2nc3sc(C(=O)Nc4cccnc4Cl)c(N)c3cc2C1 | 46 | 54 | - | 0 | - | - | 0 | 0
COc1ccc2oc(C(=O)N3CCN(S(=O)(=O)c4cccc([N+](=O)[O-])c4)CC3)c(C)c2c1 | 0 | 46.5 | - | 0 | - | - | 0 | 0
Cc1cccc(C)c1NC(=O)CSc1nnc(-c2ccco2)c(-c2ccco2)n1 | 57.7 | 95.8 | 101.6 | 0 | 0 | 0 | 0 | 0
COc1ccc2ccc3c(c2c1)N=CC1(O3)N(C)c2ccccc2C1(C)C (stereo not drawn) | 36 | 54 | 0 | 0 | 0 | 0 | 62 | 83
COc1ccc(NC(=O)COC(=O)C2CCN(S(=O)(=O)c3ccccc3)CC2)cc1Cl | 0 | 0 | - | 0 | - | - | - | -
CCc1cc(C(=O)N(CCCOC)c2c(N)n(Cc3ccccc3)c(=O)[nH]c2=O)sc1C | 0 | 0 | - | 0 | - | - | - | -
CCN(CC)S(=O)(=O)c1ccc(OC)c(NC(=O)Cc2cccs2)c1 | 0 | 40 | 56 | 0 | 0 | 0 | 0 | 51
CCn1c(CNC(=O)c2ccccc2F)nnc1SCC(=O)Nc1nncs1 | 0 | 0 | - | 0 | - | - | - | -
COc1cc([C@@H]2[C@H]3CN(C)CC=C3C(C#N)=C(N)C2(C#N)C#N)cc2c1OCO2 | 54 | 52 | 0 | 0 | 0 | 0 | 0 | 0
CC(=O)COC(=O)C1CCN(S(=O)(=O)c2cc([N+](=O)[O-])ccc2Cl)CC1 | 0 | 0 | 0 | 0 | - | 0 | - | -
O=C(O)C1Nc2c(O)cc(Cl)c([N+](=O)[O-])c2C2C=CCC12 (stereo not drawn) | 78 | 101 | 105 | 0 | 0 | 97 | 43 | 101
CCOC(=O)c1sc(NC(=O)C2CC(=O)N(c3ccc(C)cc3)C2)nc1C (stereo not drawn) | 0 | 0 | - | 0 | - | - | - | -
CC12CCC(=O)N1C(C(=O)Nc1cc(S(=O)(=O)N3CCCCCC3)ccc1OCC(F)(F)F)CS2 (stereo not drawn) | 0 | 0 | - | 0 | - | - | - | -
COC(=O)CCCC1=CC2=C(c3ccccc3)C(=O)C(C)(OC(=O)C3CCCC3)C(=O)C2=CN1CCN1CCOCC1 (stereo not drawn) | 120 | 154 | 0 | 90 | - | 0 | 68 | 86
[O-][n+]1ccccc1/C=C/c1ccccc1 | 0 | 0 | - | 0 | - | - | - | -
CCc1sc(C(=O)NCCCn2ccnc2)cc1Br | 0 | 0 | - | 0 | - | - | - | -
COc1cc(/C=C/C(=O)O)ccc1O | 0 | 0 | - | 0 | - | - | - | -
CC(C)C1OC2(C)OC(=N)C1(C#N)C(C#N)(C#N)C2c1ccccc1 (stereo not drawn) | 80 | 103 | 0 | 79 | 0 | 0 | 32 | 48
